# Results reported in PubChem BioAssay (Tox21).
# Records with an inconclusive call do not appear. A call without a number means that no potency is given here. Calls of active or inactive are those of the source. Calls follow the shape of the dose curve; as a rule, active = well fitted inhibition curve with a large enough effect in the repeat runs; inconclusive = weak or mixed curves; inactive = flat fitted curve, though single readings scatter.
# Target: Luciferin 4-monooxygenase (Photinus pyralis) (UniProt P08659)
# Experiment: qHTS assay to identify small molecule inhibitors of firefly luciferase (AID 1224835); also: nearly all actives have a fitted effect of over 25% in size
# Conditions: purified P. pyralis luciferase, luminescence inhibition; series mostly up to 115 µM
# From the text: U.S. Tox21 Program National Center for Advancing Translational Sciences [NCATS] NIH Chemical Genomics Center [NCGC] U.S. Environmental Protection Agency [EPA] National Institutes of Environmental Health Sciences [NIEHS] National Toxicology Program [NTP] U.S. Food and Drug Administration [FDA] Tox21 Assay Overview: Firefly (Photinus pyralis) luciferase is one of the most commonly used transcriptional reporters. Firefly luciferase reporter-gene assays are generally considered one of the most sensitive assay types (Wood, 1995; Wood, 1998). However, it was initially observed, in 1991, by Thompson et al., that compounds that resemble the substrates of firefly luciferase (FLuc) can act as competitive inhibitors of the enzyme, and that these compounds, upon interaction with luciferase in the cell, can actually stabilize the protein and increase its half-life. Previous profiling work by other groups to determine the prevalence of compounds that affect FLuc enzymatic activity (PubChem AID 411) identified that ~3% of the MLSMR library (then at ~72K) inhibited FLuc. […] Thus the Tox21 10K library is profiled for activity against FLuc using a biochemical assay of purified FLuc and KM concentrations of FLuc substrates (D-luciferin and ATP).
# These assay plates were then treated with 23nL of compound or DMSO using a Kalypsys pin tool, which allows for delivery of a 6-point interplate titration of each compound to the assay plate (quantitative HTS.) 1 uL of firefly luciferase mix (containing 50 mM Tris acetate, pH 7.6, 0.04 uM P. pyralis luciferase, 0.01% Tween, 0.05% BSA and dH2O) was then delivered by FRD to each well. Luciferase activity was then measured using a ViewLux CCD imager.
# Chain of Luciferin 4-monooxygenase (Photinus pyralis) (P08659 whole entry, looked up): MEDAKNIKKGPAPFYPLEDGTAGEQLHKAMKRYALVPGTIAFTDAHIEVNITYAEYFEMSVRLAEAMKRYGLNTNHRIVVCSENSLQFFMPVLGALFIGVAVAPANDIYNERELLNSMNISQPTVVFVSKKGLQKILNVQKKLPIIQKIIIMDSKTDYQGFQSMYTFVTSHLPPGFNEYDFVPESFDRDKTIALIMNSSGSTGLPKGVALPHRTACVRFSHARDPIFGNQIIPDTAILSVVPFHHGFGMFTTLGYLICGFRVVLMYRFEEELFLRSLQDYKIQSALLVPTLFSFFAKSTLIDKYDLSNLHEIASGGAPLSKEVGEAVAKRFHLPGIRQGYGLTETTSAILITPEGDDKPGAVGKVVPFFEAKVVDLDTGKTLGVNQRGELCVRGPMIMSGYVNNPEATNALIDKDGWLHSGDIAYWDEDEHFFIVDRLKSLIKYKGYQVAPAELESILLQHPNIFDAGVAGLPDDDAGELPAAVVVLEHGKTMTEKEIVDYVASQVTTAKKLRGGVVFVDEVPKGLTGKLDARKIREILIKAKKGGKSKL
row,Compound,Potency
1,C[C@]12CC[C@@H]3c4ccc(O)cc4CC[C@H]3[C@@H]1C[C@@H](O)[C@@H]2O,inactive
2,C=CC[N+](C)(C)CC=C,inactive
3,CC1(C)NC(=O)NC1=O,inactive
4,CCOCCOCCOCCO,inactive
5,CC(C)c1cccc(C(C)C)c1,inactive
6,CC(=O)Oc1ccc(C)cc1,inactive
7,C[C@]12CCC(=O)C=C1CC[C@@H]1[C@@H]2[C@@H](O)C[C@@]2(C)[C@H]1CC[C@]2(O)C(=O)CO,inactive
8,C=CC(C)CCCC(C)(C)O (stereo not given),inactive
9,CCCCCCCC=O,inactive
10,CC(=O)c1ccc(O)cc1,inactive
11,c1ccc2c(c1)Cc1ccccc1-2,inactive
12,Clc1ccccn1,inactive
13,COCCOC(=O)c1ccccc1C(=O)OCCOC,inactive
14,COC(=O)CCCC(=O)OC,inactive
15,Cc1ccc(C(C)C)c(O)c1,inactive
16,CC(O)CC(C)(C)O (stereo not given),inactive
17,c1ccc(Oc2ccccc2)cc1,inactive
18,C=CCc1ccc(OC)c(OC)c1,inactive
19,CN(C)CCOC(=O)COc1ccc(Cl)cc1,inactive
20,CC(=O)OCc1ccccc1,inactive

row,Compound,Potency
1,Nc1nc(N)nc(-c2ccccc2)n1,inactive
2,OCc1ccccc1,inactive
3,CC1(C)OC[C@@H]2O[C@@]3(C(=O)O)OC(C)(C)O[C@H]3[C@@H]2O1,inactive
4,CC(C)CC(=O)CC(C)CC(C)C (stereo not given),inactive
5,CCCCCCCO,inactive
6,CCNC(=S)NCC,inactive
7,CC(=O)OCCOC(C)=O,inactive
8,CCO[Si](CCC#N)(OCC)OCC,inactive
9,COc1ccccc1OCC(O)CO (stereo not given),inactive
10,COc1ccc(CCC(C)=O)cc1,inactive
11,CC1(C)CC(N)CC(C)(CN)C1 (stereo not given),inactive
12,CN(C)c1ccc(Cc2ccc(N(C)C)cc2)cc1,inactive
13,C=C(C)C(=O)OCC(C)C,inactive
14,C=CCCCCCCCCC(=O)O,inactive
15,CC(CCO)CC(C)(C)C (stereo not given),inactive
16,CC(C)CCCCCCCOC(=O)CCCCC(=O)OCCCCCCCC(C)C,inactive
17,C=C(C)[C@H]1CC=C(C)C(=O)C1,inactive
18,CC(C)CC(C)O (stereo not given),inactive
19,CCCCCCO,inactive
20,CC(=O)OCc1ccco1,inactive
